# Data reported in PubChem BioAssay (Tox21).
# Inconclusive results are not listed. Calls of active or inactive are those of the source. Calls follow the shape of the full dose curve.
# Assay: qHTS assay to identify small molecule antagonists of the sonic hedgehog signaling (Shh) pathway (AID 1259369); also: nearly all actives have a fitted effect of over 45% in size
# Details: NIH/3T3 Gli1-Luc reporter, Shh antagonist, luminescence 24 h; series mostly up to 92.4 µM; activity change, negative = inhibition: at the top concentration
# How it was run: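 Read-out is luminescence from a firefly luciferase gene controlled by the Gli1 response element, in 3T3Gli1-Luc cells pre-incubated 4hr then exposed to compounds and conditioned medium for 24hr.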
# % is scaled to controls: 0 for no effect and ±100 for the full control effect.
row,SMILES,"activity change, negative = inhibition"
1,NS(=O)(=O)c1ccc(Cl)c(S(N)(=O)=O)c1,-5.38% [at 42.5 µM] (inactive)
2,O=C(O)c1ccccc1C(=O)Nc1ccc(S(=O)(=O)Nc2nccs2)cc1,12% [at 42.5 µM] (inactive)
3,COCC(=O)Nc1c(I)c(C(=O)NCC(O)CO)c(I)c(C(=O)N(C)CC(O)CO)c1I (stereo unspecified),27.7% [at 42.5 µM] (inactive)
4,NC(=O)NC(=O)Cc1ccccc1,24.1% [at 42.5 µM] (inactive)
5,C=CCOC(=O)c1ccc(C(=O)OCC=C)c(C(=O)OCC=C)c1,-12.1% (inactive)
6,CC(C)SCc1ccco1,0.887% [at 42.5 µM] (inactive)
7,CCCOC(=O)CCCCC(=O)OCCC,-5.06% (inactive)
8,C=CCOc1c(Br)cc(C(C)(C)c2cc(Br)c(OCC=C)c(Br)c2)cc1Br,17.9% [at 42.5 µM] (inactive)
9,C/C=C(\C)C(=O)OCC/C=C\CC,9.27% (inactive)
10,COc1cc([N+](=O)[O-])ccc1N,-19.6% (inactive)
11,CCN1CN(CC)CN(CC)C1,0% (inactive)
12,C=CCOCC(CO)(COCC=C)COCC=C,9.49% [at 42.5 µM] (inactive)
13,CC(C)CCCCCCOC(=O)C1CCCCC1C(=O)OCCCCCCC(C)C (stereo unspecified),1.13% (inactive)
14,CCOc1ccc(NC(=O)OC(C)C)cc1OCC,7.55% (inactive)
15,NC(Cc1c[nH]c2ccccc12)C(=O)O (stereo unspecified),-4.98% [at 42.5 µM] (inactive)
16,O=C1c2ccccc2-c2ccccc21,-28.2% (inactive)
17,CCCCC(CC)COC(=O)c1ccccc1 (stereo unspecified),13.5% (inactive)
18,c1ccc(CNc2ncnc3nc[nH]c23)cc1,-16.9% (inactive)
19,CC(C)CCCC(C)CC=O (stereo unspecified),0.0618% (inactive)
20,CCN(Cc1cccc(S(=O)(=O)O)c1)c1ccccc1,39.4% (inactive)
21,CO[Si](CCCCl)(OC)OC,-3.31% (inactive)
22,NS(=O)(=O)c1ccccc1OC(F)(F)F,-13.9% (inactive)
23,CCOC(=O)CC#N,-3.51% (inactive)
24,CCCCCCCCCCC,0% (inactive)
25,O=c1[nH]c(=O)c2ccccc2o1,-1.35% [at 42.5 µM] (inactive)
26,CC(=O)N1CCN(c2ccc(O)cc2)CC1,6.12% [at 42.5 µM] (inactive)
